These results are taken from PubChem BioAssay AID1259415 (National Center for Advancing Translational Sciences (NCATS), 2018).

SMILES strings stand for the structures. Screen size: about 410,000 compounds; about 18,000 (4.4%) were called active. Roughly 7% stayed inconclusive and do not appear here. Shown is part of a subset that was picked to be rich in actives. Values without a mark were called inactive. No stated cut-off is given here; in the data, active means activity change below about -60%; inconclusive means no clear call, values can overlap the other calls; inactive means above about -39%.
On the % scale 0 is the no-effect control and ±100 the full control effect.

This assay can be described thus: qHTS Assay for inhibitors of the human cytomegalovirus (HCMV). To be noted: HFF cells, HCMV-luciferase reporter, 72 h; at 57.5 µM; active compounds read low. In a few lines: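 Luciferase read-out from HCMV-luciferase-infected HFFs (MOI 1 PFU/cell) 72 h post infection at 37C; compounds added after 16 h cell attachment; activity normalized between buffer-only basal and Salinomycin (10uM) inhibitor controls.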
A general note: qHTS replaces the single test concentration by a dilution series.
`Cc1cc2n(n1)C(c1cc(C(C)(C)C)c(O)cc1O)Nc1ccccc1-2` (configuration not stated): the activity change, negative = inhibition is -23.1%.
With `CCN1CCN(c2cc(C)c3cc(NC(=O)c4cc(Cl)ccc4OC)ccc3n2)CC1` the figure was -99.2% (active); with `COc1cc2ccccc2cc1C(=O)Nc1cccc(-c2nc3ccccc3o2)c1`, -27.9%; with `C/C(N)=C(/C#N)C(=O)COC(=O)C1=NN(c2ccccc2)C(=O)CC1`, 36.4%.
In the case of `COc1cc(NS(=O)(=O)c2cccs2)cc(OC)c1` it was 16.4%.
In the case of `Cc1cccc(C(=O)N2CCc3cc(CNC(=O)Cc4ccc(F)cc4)ccc32)c1` it was 5.96%; in that of `COc1ccc(CN2C(=O)CC(Cc3ccc(C)cc3)C2=O)cc1OC` (configuration not stated), -12.9%; in that of `CCCCC(=O)NC(c1ccc(OC)c(OC)c1)c1ccc2cccnc2c1O` (configuration not stated), -103% (active).
For the compound `CCOC(=O)/C(=C\c1ccc([N+](=O)[O-])cc1)C(=O)c1cc(C(C)=O)c(Nc2ccccc2)s1`, the activity change, negative = inhibition was -106% (active).
For `CSc1ccc(CNCCN2CCOCC2)cc1`, the activity change, negative = inhibition is 0%.
With `CC(=O)N1CCc2ccc(N)cc21` the figure was -18%; with `CCCCNC(=O)c1nc2cc(C)c(C)cc2nc1-c1ccc(OC)cc1`, 9.19%.
Regarding `Cc1cc(N2CCN(c3cccc(C(F)(F)F)c3)CC2)n2nc(-c3ccccc3)nc2n1`, the activity change, negative = inhibition was -20.6%.
`Cc1ccc(S(=O)(=O)N(C)C)cc1NC(=O)c1ccc(-n2cncn2)c([N+](=O)[O-])c1`: the activity change, negative = inhibition is -7.42%.
In the case of `COc1ccccc1C(=O)N1O[C@]23C=C[C@]14C[C@@H](O)CC[C@]4(C)C2CC[C@]1(C)[C@@H]([C@H](C)/C=C/[C@H](C)C(C)C)CC[C@H]13` (some centres not stated), the activity change, negative = inhibition was 27.5%.
With `COc1cc(-c2cc3n(C)c(C)c(CCC(=O)Nc4ccc(F)cc4)c(=O)n3n2)cc(OC)c1OC` the figure was -22.9%; with `CC1(C)CC(=O)c2cc(OCC(=O)NCC3CCCO3)ccc2O1` (configuration not stated), 55.1%; with `O=[N+]([O-])c1cc(S(=O)(=O)Nc2cccc(Cl)c2)ccc1N=Nc1c(O)[nH]c2ccccc12`, -78.2% (active).
With `COc1cccc(C(=O)N(Cc2cccc(Cl)c2)Cc2ccco2)c1` the figure was -7.17%.
In the case of `Cc1oc(C)c2c(=O)cc(-c3ccc4c(c3)OCO4)cc(OC(=O)c3ccc(Cl)cc3)c12` it was 8.11%; in that of `COc1cccc(CNCCc2c[nH]c3ccccc23)c1OCc1ccccc1F`, -99.3% (active).
As for `O=C(C1CCN(S(=O)(=O)c2cccs2)CC1)N1CCCCCC1`, the activity change, negative = inhibition is -4.69%.
In the case of `CCOC(=O)c1c(C)oc2nc(C)nc(N(CC(C)C)CC(C)C)c12` it was -31.4%; in that of `O=C(CN1C(=O)S/C(=C\c2ccccc2Cl)C1=O)NC1C=CS(=O)(=O)C1` (configuration not stated), -66.8% (active).
In the case of `COc1cccc(C(=O)Nc2c3c(nn2-c2cccc(C)c2C)CS(=O)(=O)C3)c1OC` it was -4.86%.
In the case of `Cc1ccc2c(=O)c(C(=O)c3cccc(Cl)c3)cn(CC(=O)NCc3ccccc3)c2n1` it was -12.2%.
With `Cn1c(SCC(=O)N2CCCc3ccccc32)nc2ccccc2c1=O`, the activity change, negative = inhibition is -79.6% (active).
Consider `CCCn1c(NCc2ccccc2F)nc2ccccc21`, for which the activity change, negative = inhibition is 49.2%.
With `CSc1ccc(Cl)c(C(=O)OCC(=O)N2CC(C)OC(C)C2)c1` (configuration not stated) the figure was -9.66%; with `CC1(C(=O)Nc2ccc3c(c2)OCCO3)CCN1C(=O)Cc1cc(F)ccc1F` (configuration not stated), 20.3%.
In the case of `CCOC(=O)Cn1c(CN(Cc2ccccc2)Cc2ccccc2)nc2c1c(=O)[nH]c(=O)n2C` it was 31.2%; in that of `O=C(CN1CCN(C(=S)NC2CCCC2)CC1)Nc1ccc(Oc2ccccc2)cc1`, -79.5% (active).
Consider `CCC(=O)Nc1ccccc1-c1nc2ccccc2n(CC(=O)Nc2ccc(C)c(C)c2)c1=O`, for which the activity change, negative = inhibition was 4.84%.
As for `CCc1ccc(N(CC)C(=O)CCn2cnc3onc(-c4ccc(F)cc4)c3c2=O)cc1`, the activity change, negative = inhibition was 4.29%.
With `CC(=O)Nc1ccccc1OC(=O)N1CCOCC1` the figure was -15.8%.
With `CCCNC(=O)C1(C)CCCN(Cc2c(C)nn(-c3ccccc3)c2C)C1` (configuration not stated) the figure was -77% (active); with `CCCSc1ncc(Cl)c(C(=O)Nc2c(C(=O)Nc3ccccc3)oc3ccccc23)n1`, -20.1%.
In the case of `COc1ccc(NC(=O)C2CCN(c3ccc(Sc4ccc(C)cc4)nn3)CC2)c(OC)c1` it was 11.3%.
On to `COc1cccc(-n2c(SCC(=O)NC3CCCCC3)nc3n[nH]c(C)c3c2=N)c1`, for which the activity change, negative = inhibition was 28%.
With `CC(Oc1ccc(Br)cc1)C(=O)NC1CCCCCC1` (configuration not stated) the figure was 25.7%; with `CCc1ccccc1N1CC(c2nc3ccccc3n2CCCCOc2ccccc2)CC1=O` (configuration not stated), -4.32%.
Turning to `O=C(Nc1cc(C(F)(F)F)ccc1Cl)c1nc2ccccc2nc1N1CCCCC1`, the activity change, negative = inhibition is 10.2%.
For the compound `CCCc1nn2c(=O)cc(CSCC(=O)Nc3cccc(C)c3)nc2s1`, the activity change, negative = inhibition was 2.89%.
In the case of `N/C(=N\OC(=O)N1c2ccccc2Sc2ccccc21)c1ccc(Br)cc1` it was -63.7% (active); in that of `Cc1ccc(C2CC2C(=O)NN)cc1` (configuration not stated), 7.91%.
`O=C(CSc1nnc(-c2ccncc2)n1-c1ccccc1)Nc1ccc(Cl)c(Cl)c1`: the activity change, negative = inhibition was -5.77%.
With `COc1ccc(CCC(=O)NCCc2csc(-c3ccc(Cl)cc3)n2)cc1` the figure was 7.81%.
In the case of `CCOC(=O)C1CCCN(C(=O)c2ccc(-n3ccc4ccccc43)s2)C1` (configuration not stated) it was 7.94%; in that of `Cc1ccc(-n2c(SCC(=O)Nc3cccc(F)c3)nc3c(oc4ccccc43)c2=O)cc1C`, -8.05%; in that of `O=C(OCc1nnc(-c2ccccc2)o1)c1cc(=O)[nH]c2ccccc12`, -98.7% (active).
With `O=C(COc1ccc2ccc(=O)oc2c1)NCC(O)c1ccccc1` (configuration not stated) the figure was -6.86%.
Take `CC1=Nc2cc(C(=O)NCc3ccc(C)cc3)ccc2Sc2ccc(Cl)cc21`: the activity change, negative = inhibition is -34.6%.
Turning to `COc1ccc(NC(=O)C2(C)Cc3c(-c4cccc(NC(C)=O)c4)ccnc3O2)cc1OC` (configuration not stated), the activity change, negative = inhibition was 16%.
As for `Cc1cc(NC(=O)COC(=O)COc2ccc(Cl)cc2C)c([N+](=O)[O-])cc1C`, the activity change, negative = inhibition was 26.5%.
For the compound `O=C(Nc1ccccc1Cl)/C(Cl)=C(\Cl)S(=O)c1ccccc1` (configuration not stated), the activity change, negative = inhibition was -100% (active).
With `CCCCCNC(=O)c1cccnc1SCC(=O)Nc1ccccc1OC` the figure was -9.93%; with `O=C(Cn1cnc2ccccc2c1=O)Nc1cccc(S(=O)(=O)N2CCCCC2)c1`, 0%.
